The values that follow come from PubChem BioAssay (NCATS).

Structures are written as SMILES. Records with an inconclusive call do not appear. Calls of active or inactive are those of the source. Unless noted, the call rests on the fitted dose curve; in most records, active means well fitted curve in the direction sought with a large enough effect; inconclusive means small, poorly fitted or top-dose-only effect, or another doubt; inactive means no such curve, though single readings can be large; an effect the other way counts as inactive or inconclusive.

Assay [1] concerns the target Aldehyde dehydrogenase, mitochondrial (Homo sapiens) (UniProt P05091). In words: qHTS for Inhibitors of the Aldehyde Dehydrogenase Family (ALDH2) Confirmatory screens (AID 2061303; active means well fitted inhibition curve with a large enough effect; title and protocol of this record describe different tests; further: nearly all actives have a fitted effect of over 45% in size; further: potency means the concentration at half of the fitted maximal effect).
Assay [2] can be described thus: qHTS for Inhibitors of the Aldehyde Dehydrogenase Family (ALDH1A2, ALDH1A3, ALDH2, ALDH3A1) (AID 2061307). Further: nearly all actives have a fitted effect of over 50% in size. On Potency: test system not described further here; potency means the concentration at half of the fitted maximal effect.
Assay [3] concerns the target Retinal dehydrogenase 2 (Homo sapiens) (UniProt O94788). Description: qHTS for Inhibitors of the Aldehyde Dehydrogenase Family (ALDH1A2) Confirmation screens (AID 2061314). Further: nearly all actives have a fitted effect of over 65% in size. Further: potency means the concentration at half of the fitted maximal effect. A general note: Quantitative high-throughput screening tests each substance at several concentrations.
Assay [4] concerns the target Retinaldehyde dehydrogenase 3 (Homo sapiens) (UniProt P47895). In words: qHTS for Inhibitors of the Aldehyde Dehydrogenase Family (ALDH1A3) Primary screen (AID 2061315).
Assay [5] deals with Aldehyde dehydrogenase 1A1 (Homo sapiens) (UniProt P00352). Description: qHTS for Inhibitors of the Aldehyde Dehydrogenase Family (ALDH1A1) Confirmatory screens (AID 2061316). Further: nearly all actives have a fitted effect of over 65% in size. Further: potency means the concentration at half of the fitted maximal effect.
Assay [6] deals with Retinaldehyde dehydrogenase 3 (Homo sapiens) (UniProt P47895). Description: qHTS for Inhibitors of the Aldehyde Dehydrogenase Family (ALDH1A3) Confirmatory screens (AID 2061311). Further: nearly all actives have a fitted effect of over 60% in size. Further: potency means the concentration at half of the fitted maximal effect.
The target of assay [7] is Aldehyde dehydrogenase, mitochondrial (Homo sapiens) (UniProt P05091). In words: qHTS for Inhibitors of the Aldehyde Dehydrogenase Family (ALDH2) Primary screen (AID 2061308). Further: nearly all actives have a fitted effect of over 55% in size. Further: potency means the concentration at half of the fitted maximal effect.
In assay [8] the target is Retinaldehyde dehydrogenase 3 (Homo sapiens) (UniProt P47895). In words: qHTS for Inhibitors of the Aldehyde Dehydrogenase Family (ALDH1A3) Validation screen (AID 2061312). Further: nearly all actives have a fitted effect of over 45% in size.

`O=Cc1ccc(-c2ccc3ncnc(NCc4cccs4)c3c2)o1`: the Potency in assay [1] is 11.3 µM (active). Besides, the Potency result in assay [2], in assay [3] and in assay [4] was “inactive” each time.

On to `CCOc1ccc(NC(=O)CSc2nc3ccccc3nc2N2CCOCC2)cc1`, for which the Potency result in assay [1], in assay [2] and in assay [5] was “inactive” throughout.

Consider `Cc1ccc(C(=O)NC2CCN(Cc3cccc(-c4cccc(C)c4)c3)CC2)cc1`, for which the Potency entry in assay [1], in assay [2], in assay [3] and in assay [5] was “inactive” throughout.

Consider `CC(C)(C)OC(=O)N1CCN(c2ccc(NCc3cnc(-c4ccc(C#N)cc4)s3)cc2)CC1`, for which the Potency is 1.79 µM (active) in assay [1], 2.83 µM (active) in assay [2] and 11.3 µM (active) in assay [5]. Further, the Potency entry in assay [3] and in assay [4] was “inactive” in each case.

Regarding `N#Cc1ccc(-c2ccc(CNc3ccc(N4CCOCC4)cc3)o2)cc1`, the Potency in assay [1] is 0.04 µM (active); in assay [2] it was 0.565 µM (active); in assay [6], 15.9 µM (active); in assay [5], 7.98 µM (active).

Regarding `O=C(O)c1ccccc1SC1=NS(=O)(=O)c2ccccc21`, the Potency entry in assay [1], in assay [2], in assay [3], in assay [4] and in assay [5] was “inactive” in each case.

For the compound `COc1cc(NC(=S)N2CCN(c3cccc(C(F)(F)F)c3)CC2)nc2ccccc12`, the Potency in assay [1] is 25.1 µM (active); in assay [3], 7.94 µM (active). Moreover, the Potency result in assay [2] and in assay [4] was “inactive” throughout.

For the compound `COc1cccc(-c2ccc(CN3CCCC(NC(=O)Nc4ccccc4)C3)cc2)c1` (stereo not drawn), the Potency entry in assay [1] and in assay [3] was “inactive” throughout. Moreover, the Potency in assay [2] is 12.6 µM (active).

In the case of `CCCCc1ccc(NC(=O)CSc2nc3ccccc3nc2N2CCOCC2)cc1`, the Potency result in assay [1], in assay [2] and in assay [5] was “inactive” each time.

Regarding `CCc1nc2nc(C)cc(Nc3ccc(Br)cc3F)n2n1`, the Potency result in assay [1], in assay [2], in assay [3] and in assay [5] was “inactive” in each case.

As to `COc1ccc(-c2nc3cccc(OC)c3c(=O)n2Cc2ccccc2)cc1COc1ccc(NC(C)=O)cc1`, the Potency is 28.2 µM (active) in assay [1], 2.01 µM (active) in assay [2], 25.1 µM (active) in assay [6] and 12.7 µM (active) in assay [5].

For `CCOc1ccc(NC(=O)C2CCN(c3cnn(Cc4ccccc4)c(=O)c3)C2)cc1` (stereo not drawn), the Potency result in assay [1], in assay [2] and in assay [3] was “inactive” throughout.

As to `N#CC1CCN(c2nc(-c3ccc(Br)cc3)cs2)CC1`, the Potency result in assay [1], in assay [7], in assay [6], in assay [3] and in assay [4] was “inactive” each time.

For `Cc1c(C(=O)N(C)CC2CCCO2)[nH]c2c1C(=O)CC(c1ccco1)C2` (stereo not drawn), the Potency entry in assay [1] and in assay [7] was “inactive” in each case. In addition, the Potency in assay [6] was 15.9 µM (active); in assay [3] it was 12.7 µM (active).

Consider `NC(=O)C1CCN(c2nc(-c3ccc(F)cc3)cs2)CC1`, for which the Potency result in assay [1], in assay [7], in assay [6], in assay [3] and in assay [4] was “inactive” each time.

As for `CC(C)(C)OC(=O)NC1CCN(c2nc(-c3ccc(Br)cc3)cs2)CC1`, the Potency result in assay [1], in assay [7], in assay [6], in assay [3], in assay [4] and in assay [5] was “inactive” throughout.

`O=C1Nc2ccccc2/C1=C\c1ccc(O)c(F)c1`: the Potency was 0.224 µM (active) in assay [1], 2.51 µM (active) in assay [7], 15.8 µM (active) in assay [6] and 5.65 µM (active) in assay [3]. Besides, the Potency entry in assay [4] and in assay [5] was “inactive” throughout.

With `C[C@H]1[C@H](/C=C/c2ccc(-c3ccccc3C#N)cn2)[C@@H]2[C@@H](C)OC(=O)[C@@H]2C[C@@H]1C`, the Potency entry in assay [1], in assay [7], in assay [6], in assay [8], in assay [3] and in assay [4] was “inactive” throughout. Further, the Potency in assay [5] is 1.27 µM (active).

`CN1CCN(c2cccc(CNc3nn4c(=O)c5ccccc5nc4s3)c2)CC1`: the Potency entry in assay [1], in assay [7], in assay [6] and in assay [4] was “inactive” each time. For the same compound, the Potency in assay [3] is 25.2 µM (active).

As to `CCOC(=O)C1CCN(c2nc(-c3ccc(Br)cc3)cs2)CC1`, the Potency result in assay [1], in assay [7], in assay [6], in assay [3], in assay [4] and in assay [5] was “inactive” in each case.

In the case of `NC(=O)C1CCN(c2nc(-c3ccc(Cl)cc3)cs2)CC1`, the Potency result in assay [1], in assay [7], in assay [6], in assay [3], in assay [4] and in assay [5] was “inactive” throughout.

For the compound `CCOc1ccccc1-c1nnc2n1N=C(c1cccc(OC)c1)CS2`, the Potency entry in assay [1], in assay [7], in assay [6], in assay [3] and in assay [4] was “inactive” throughout.

Regarding `COc1cc(N2C(=O)c3ccccc3C2=O)c2ncccc2c1`, the Potency result in assay [1], in assay [2] and in assay [5] was “inactive” throughout.

Turning to `CC(=O)N1CCN(c2ccc(NCc3ccc(C)cc3)cc2)CC1`, the Potency entry in assay [1] and in assay [7] was “inactive” each time. In addition, the values for the Potency in assay [6] and in assay [3] were 22.5 µM (active) and 11.3 µM (active), respectively.

`FC(F)(F)c1cc(-c2ccc(CNc3nc(-c4ccncc4)nc4ccccc34)cc2)ccn1`: the values for the Potency in assay [1], in assay [6] and in assay [3] were 8.91 µM (active), 2.52 µM (active) and 10 µM (active), respectively. The Potency entry in assay [7] and in assay [4] was “inactive” each time.

Take `COc1cc(Nc2nc(-c3ccncc3)nc3ccccc23)ccc1N1CCN(C)CC1`: the Potency result in assay [1] and in assay [7] was “inactive” throughout.

Regarding `CS(=O)(=O)c1ccc(C(=O)OCC(=O)N2Cc3ccccc3C2)cc1[N+](=O)[O-]`, the Potency result in assay [1], in assay [7] and in assay [4] was “inactive” in each case. Moreover, the figures for the Potency in assay [6] and in assay [3] were 28.2 µM (active) and 7.98 µM (active), respectively.

Take `COc1cc2c(cc1O)C(c1ccc(O)cc1)C(C)C(C)C2` (stereo not drawn): the Potency entry in assay [1] and in assay [7] was “inactive” in each case.

Take `O=C(Nc1cncc(NC(=O)c2cccs2)c1)c1cccs1`: the Potency result in assay [1], in assay [7], in assay [3], in assay [4] and in assay [5] was “inactive” throughout. Also, the Potency in assay [6] is 28.3 µM (active).

`Cc1cnc(-c2ccccc2C(C)O)nc1NCC1CCN(c2cccnc2)CC1` (stereo not drawn): the Potency result in assay [1], in assay [7], in assay [6] and in assay [4] was “inactive” throughout. The Potency in assay [3] is 12.7 µM (active).

`O=C(CN1C(=O)CC(c2ccco2)Sc2ccccc21)Nc1ccccc1F` (stereo not drawn): the Potency result in assay [1], in assay [7], in assay [6], in assay [3] and in assay [4] was “inactive” each time. Besides, in assay [5], the Potency was 2.52 µM (active).

Turning to `Oc1cc(NCCc2cccnc2)cc2cccnc12`, the Potency entry in assay [1], in assay [7] and in assay [3] was “inactive” each time. For the same compound, the Potency in assay [6] was 0.4 µM (active).
